Here are results for 50 sequences from the supplement of paper PMC10338343.

Assay [1] relates to MILI (PIWIL2) piRISC loaded with piRNA #1 (26 nt). In words: pre-steady-state target cleavage rate (min^-1); guide: piRNA #1 5'p-UGAGGUAGUAGGUUGUAUAGUAUCCA; higher = faster piRNA-guided slicing of the target. Particulars: auxiliary factor: 500 nM mouse GTSF1. The method, boiled down:
(§1)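 Active affinity-purified piRISC (1 nM) loaded with one synthetic guide was mixed with a transcribed, DNA-blocked target RNA library (0.1 nM), with or without 500 nM GTSF1 partner protein, in HEPES–potassium acetate buffer at 33 °C for 0–8 or 0–960 min. Uncleaved targets were sequenced, normalised to depth and to weakly complementary targets, and pooled across three trials, with k3 capped at 0.0001 min^-1. The pre-steady-state cleavage rate was determined with a burst-and-steady-state fit.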

In assay [2] the test system is EfPiwi piRISC loaded with piRNA #1 (26 nt). In words: pre-steady-state target cleavage rate (min^-1); auxiliary factor: 500 nM Ephydatia muelleri Gtsf1; guide: piRNA #1 5'p-UGAGGUAGUAGGUUGUAUAGUAUCCA; MIWI and MILI are mouse PIWI proteins and EfPiwi is from a freshwater sponge; tags in brackets are library labels; higher = faster piRNA-guided slicing of the target. An outline of the steps:
as §1

± gives the standard deviation.

Turning to GGAGAGGAUACUAUAGAACCUUCUACCUCA, the “pre-steady-state target cleavage rate” value in assay [1] is 0.00389 ± 0.0026; in assay [2] it was 0.003 ± 0.002.

On to GGAGUGGAUAGUAUACAACCUAGUACCUCA, for which the “pre-steady-state target cleavage rate” value in assay [1] turned out to be 0.0556 ± 0.0099; in assay [2], 0.00264 ± 0.0018.

As to GGAGACGAUACUAUAACAACCUACUACCUCA, the “pre-steady-state target cleavage rate” value in assay [1] is 0.142 ± 0.012; in assay [2], 0.00793 ± 0.0029.

As to GGAGUGGAUACUAAACAACCUACAACCUCA, the “pre-steady-state target cleavage rate” value stood at 0.0728 ± 0.009 in assay [1] and 0.00162 ± 0.0015 in assay [2].

On to GGAGAGGAUUCUAUACAACCUACUACCUCA, for which the “pre-steady-state target cleavage rate” value worked out at 0.179 ± 0.011 in assay [1] and 0.0066 ± 0.0039 in assay [2].

Turning to GGAGAGGAUACUACACAACCUACUACCUCA, the “pre-steady-state target cleavage rate” value in assay [1] amounted to 0.193 ± 0.019; in assay [2] it was 0.00871 ± 0.004.

Turning to GGAGACCUUACUAUACAUCCUACUACCUCA, the “pre-steady-state target cleavage rate” value in assay [1] stood at 0.292 ± 0.024; in assay [2], 0.00607 ± 0.0029.

In the case of GGAGAGGAAAGUAUACAACCUACUACCUCA, the “pre-steady-state target cleavage rate” value amounted to 0.0417 ± 0.0061 in assay [1] and 0.00774 ± 0.0044 in assay [2].

As for GGAGAGGAUACUAUACAACCAACUACCACA, the “pre-steady-state target cleavage rate” value worked out at 0.0058 ± 0.0018 in assay [1] and 0.00388 ± 0.0019 in assay [2].

As to GGAGAGGAUACUAUACAACCUACUACCUA, the “pre-steady-state target cleavage rate” value in assay [1] was determined as 0.104 ± 0.013; in assay [2] it was 0.217 ± 0.081.

Consider GGAGUGGAUACUAUACAACCUACUAACCUCA, for which the “pre-steady-state target cleavage rate” value is 0.133 ± 0.014 in assay [1] and 0.00634 ± 0.0027 in assay [2].

As for GGAGACCUAACUAUACAACCUACUACUUCA, the entries for the “pre-steady-state target cleavage rate” value in assay [1] and in assay [2] were 0.084 ± 0.02 and 0.00438 ± 0.0028, respectively.

As for GGAGACCAAUCUAUACAACCUACUACCUCA, the “pre-steady-state target cleavage rate” value in assay [1] is 0.117 ± 0.02; in assay [2], 0.0121 ± 0.0056.

As for GGAGACCUAUGUUAUACAACCUACUACCUCA, the “pre-steady-state target cleavage rate” value was found to be 0.104 ± 0.01 in assay [1] and 0.0122 ± 0.0063 in assay [2].

Take GGAGACCUAUGAGUACAACCUACUACCUCA: the “pre-steady-state target cleavage rate” value in assay [1] was 0.00674 ± 0.0022; in assay [2], 0.00713 ± 0.004.

Regarding GGAGUGGAUACUAUACAACCUACCUACCUCA, the “pre-steady-state target cleavage rate” value in assay [1] amounted to 0.128 ± 0.0098; in assay [2], 0.00423 ± 0.0017.

For the sequence GGAGACGAUACAAUACUACCUACUACCUCA, the “pre-steady-state target cleavage rate” value stood at 0.201 ± 0.017 in assay [1] and 0.00238 ± 0.0021 in assay [2].

Turning to GGAGACCAUACUAUACAUCCUACUACCUCA, the “pre-steady-state target cleavage rate” value in assay [1] stood at 0.302 ± 0.025; in assay [2], 0.00918 ± 0.0027.

Take GGAGACCUAACUAUACAACCUACUACGACA: the “pre-steady-state target cleavage rate” value was 0.118 ± 0.037 in assay [1] and 0.00325 ± 0.0029 in assay [2].

GGAGACGAAACUAUACAACGUACUACCUCA: the results for the “pre-steady-state target cleavage rate” value in assay [1] and in assay [2] were 0.0174 ± 0.0054 and 0.00237 ± 0.0021, respectively.

Turning to GGAGACGAUACAAUACAACCUACUACGUCA, the figures for the “pre-steady-state target cleavage rate” value in assay [1] and in assay [2] were 0.102 ± 0.015 and 0.00361 ± 0.0032, respectively.

Turning to GGAGAGGAAACUAUACAACCUAGUACCUCA, the entries for the “pre-steady-state target cleavage rate” value in assay [1] and in assay [2] were 0.0133 ± 0.0079 and 0.00323 ± 0.0013, respectively.

With GGAGUGGAUACUAUACAAGCUACUUCCUCA, the “pre-steady-state target cleavage rate” value in assay [1] came to 0.0765 ± 0.0095; in assay [2], 0.00402 ± 0.0022.

As for GGAGACCUAACUAUACAACCUACAUCCUCA, the entries for the “pre-steady-state target cleavage rate” value in assay [1] and in assay [2] were 0.0364 ± 0.013 and 0.00597 ± 0.0051, respectively.

As for GGAGUGUGAUACUAUACAACCUACUACCUCA, the “pre-steady-state target cleavage rate” value in assay [1] turned out to be 0.179 ± 0.0087; in assay [2] it was 0.0158 ± 0.0069.

As to GGAGUGGAUACUAGUACAACCUACUACCUCA, the “pre-steady-state target cleavage rate” value was 0.141 ± 0.011 in assay [1] and 0.175 ± 0.056 in assay [2].

Take GGAGACGAUACUAUACAAGCUACUACCUCA: the “pre-steady-state target cleavage rate” value in assay [1] was determined as 0.269 ± 0.016; in assay [2] it was 0.00854 ± 0.0028.

Regarding GGAGACGAUACUUUACAUCCUACUACCUCA, the “pre-steady-state target cleavage rate” value in assay [1] is 0.257 ± 0.016; in assay [2], 0.00465 ± 0.0027.

As to GGAGACCUUACUAUACCACCUACUACCUCA, the figures for the “pre-steady-state target cleavage rate” value in assay [1] and in assay [2] were 0.109 ± 0.014 and 0.006 ± 0.003, respectively.

For GGAGACGAUACUAUACUACCUACUACCACA, the “pre-steady-state target cleavage rate” value in assay [1] amounted to 0.209 ± 0.016; in assay [2] it was 0.00202 ± 0.0018.

On to GGAGAGGAUACUAUACAACCUACGACCUCA, for which the “pre-steady-state target cleavage rate” value amounted to 0.1 ± 0.013 in assay [1] and 0.00309 ± 0.0016 in assay [2].

Turning to GGAGUGGAUACUAAACAACCUACUACCACA, the results for the “pre-steady-state target cleavage rate” value in assay [1] and in assay [2] were 0.113 ± 0.011 and 0.003 ± 0.0021, respectively.

For the sequence “GGAGUGGAUACUAUACAUGGAUGAUGGAGA [g14:g26:cont:t1A]”, the “pre-steady-state target cleavage rate” value in assay [1] and in assay [2] was under 0.0001 in each case.

GGAGAGGAAUACUAUACAACCUACUACCUCA: the “pre-steady-state target cleavage rate” value in assay [1] is 0.172 ± 0.0098; in assay [2] it was 0.0974 ± 0.034.

For GGAGACCUAACUAUACUACCUACUACCUCA, the “pre-steady-state target cleavage rate” value in assay [1] came out at 0.125 ± 0.022; in assay [2], 0.00314 ± 0.0024.

As to GGAGACCUAACCAUACAACCUACUACCUCA, the “pre-steady-state target cleavage rate” value in assay [1] was determined as 0.12 ± 0.072; in assay [2] it was 0.0143 ± 0.0069.

GGAGACCUUACUAUAACAACCUACUACCUCA: the “pre-steady-state target cleavage rate” value in assay [1] came to 0.134 ± 0.013; in assay [2] it was 0.00893 ± 0.0047.

As to GGAGACGAUAGUAUACAACCUAGUACCUCA, the figures for the “pre-steady-state target cleavage rate” value in assay [1] and in assay [2] were 0.0719 ± 0.011 and 0.00201 ± 0.0013, respectively.

Turning to GGAGACCAUUCUAUACAACGUACUACCUCA, the “pre-steady-state target cleavage rate” value was 0.0141 ± 0.0029 in assay [1] and 0.00402 ± 0.0025 in assay [2].

GGAGACGAUACUAUACAAACUACUACCUCA: the results for the “pre-steady-state target cleavage rate” value in assay [1] and in assay [2] were 0.245 ± 0.015 and 0.00656 ± 0.0025, respectively.

For the sequence GGAGACCAUACUAUACAACCUACUUGCUCA, the “pre-steady-state target cleavage rate” value came out at 0.13 ± 0.032 in assay [1] and 0.00354 ± 0.002 in assay [2].

On to GGAGUGGAUACUAUACACCCUACUACCUCA, for which the entries for the “pre-steady-state target cleavage rate” value in assay [1] and in assay [2] were 0.0921 ± 0.0066 and 0.0673 ± 0.023, respectively.

On to GGAGACCAUGCUAUACAACCUACUACCUCA, for which the “pre-steady-state target cleavage rate” value stood at 0.145 ± 0.023 in assay [1] and 0.00746 ± 0.0043 in assay [2].

In the case of GGAGAGGAUACUAUACAACUACUACCUCA, the “pre-steady-state target cleavage rate” value turned out to be 0.0329 ± 0.0041 in assay [1] and 0.00869 ± 0.0042 in assay [2].

For the sequence GGAGUGCAUACUAUACAUCCUACUACCUCA, the “pre-steady-state target cleavage rate” value is 0.313 ± 0.015 in assay [1] and 0.0107 ± 0.0041 in assay [2].

With GGAGACGAUACUAUACAACCUACUACACUCA, the “pre-steady-state target cleavage rate” value worked out at 0.202 ± 0.03 in assay [1] and 0.00494 ± 0.0019 in assay [2].

As to GGAGAGGAUACUAUACAAACUACUACCUCA, the “pre-steady-state target cleavage rate” value is 0.134 ± 0.013 in assay [1] and 0.00673 ± 0.0029 in assay [2].

Take GGAGACCAUACGAUACAACCUACUACCUCA: the “pre-steady-state target cleavage rate” value in assay [1] is 0.255 ± 0.028; in assay [2], 0.00769 ± 0.0035.

As to GGAGACCUAUCUAUACAACCCACUACCUCA, the “pre-steady-state target cleavage rate” value in assay [1] stood at 0.0169 ± 0.0041; in assay [2] it was 0.00474 ± 0.0043.

On to GGAGAGGAUACUAUUCAACCUACUACGUCA, for which the entries for the “pre-steady-state target cleavage rate” value in assay [1] and in assay [2] were 0.0602 ± 0.0084 and 0.00309 ± 0.0023, respectively.
